Results on 19 molecules are retold here after PubChem BioAssay AID2568 (National Center for Advancing Translational Sciences (NCATS), 2010).

Inconclusive results are not listed. The source made the active and inactive calls. Calls follow the shape of the full dose curve.

Chain of Neuropeptide S receptor (Homo sapiens) (Q6W5P4 whole entry, looked up): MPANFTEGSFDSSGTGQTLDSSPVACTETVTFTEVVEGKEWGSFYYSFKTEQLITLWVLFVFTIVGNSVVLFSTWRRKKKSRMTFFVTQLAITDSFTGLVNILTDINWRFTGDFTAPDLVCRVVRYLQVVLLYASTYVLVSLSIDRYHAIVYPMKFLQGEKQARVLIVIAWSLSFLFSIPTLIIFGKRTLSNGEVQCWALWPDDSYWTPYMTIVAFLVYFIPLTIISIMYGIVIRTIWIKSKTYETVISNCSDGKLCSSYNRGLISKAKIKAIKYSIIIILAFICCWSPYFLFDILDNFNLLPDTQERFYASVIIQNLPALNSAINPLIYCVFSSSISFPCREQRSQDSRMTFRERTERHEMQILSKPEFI

This assay has as its target Neuropeptide S receptor (Homo sapiens) (UniProt Q6W5P4). Put plainly: Confirmation Concentration-Response Assay for Antagonists of the Neuropeptide S Receptor: cAMP Signal Transduction, SAR for Probe. To be noted: CHO-NPSR cells, cAMP TR-FRET, antagonist mode; series mostly up to 47.8 µM; activity change, negative = inhibition: at the top concentration. From the text:
NIH Chemical Genomics Center [NCGC] NIH Molecular Libraries Probe Production centers Network [MLPCN] MLPCN Grant: X01-DA026210-01 Assay Submitter (PI): Heilig, Markus Alexander NCGC Assay Overview: Neuropeptide S receptor (NPSR), previously known as GPR154, is a recently de-orphanized G protein coupled receptor. Its endogenous ligand is the 20 amino acids peptide Neuropeptide S (NPS). […] NPS and its receptor are found in various tissues. Specifically they are highly expressed in brain areas that have been implicated in modulation of arousal, stress and anxiety. Central administration of NPS in mice produces an unusual profile of activity by inducing wakefulness and arousal, while at the same time suppressing anxiety. Therefore, NPSR may represent a novel drug target for the treatment of sleep and anxiety disorders. To identify NPSR antagonists, we developed a cell-based cAMP assay. NPS can stimulate the production of cAMP in Chinese hamster ovary cells stably expressing NPS receptor. This change in intracellular cAMP level can be detected by a homogeneous LANCE cAMP assay based on the TR-FRET (time resolved fluorescence resonance energy transfer) between a europium-labeled cAMP tracer complex and a cAMP-specific antibody labeled with Alexa Fluor 647. The europium-labeled cAMP tracer complex is formed by the tight interaction between Biotin-cAMP (b-cAMP) and streptavidin labeled with Europium-W8044 chelate (Eu-SA). Light pulse at 320 nm excites the europium of the cAMP tracer and the energy emitted is transferred to the Alexa molecule bound to the cAMP antibody, generating a TR-FRET signal at 665 nm. Residual energy from the europium will produce a light at 620 nm. The native unlabeled cAMP from cell lysates competes with the europium-cAMP tracer for antibody binding and reversely reduces the emission signal of Alexa by interrupting FRET between the two labeled molecules. Both emission signals from the FRET donor (620 nm) and the acceptor (665 nm) can be detected by a plate reader in the TRF mode. Expression of result in fluorescence ratio (665 nm/620 nm) helps to normalize differences due to cell density and reagent dispensing. This assay was successfully optimized to a 1536-well plate format. Select compounds from the primary screen (AID 1461) were chosen for confirmation based on potency, efficacy, SAR, and activity across other assays in PubChem and at NCGC. Other compounds are analogs of active compounds from the primary screen.
NCGC Assay Protocol Summary: A Chinese hamster ovary (CHO) cell line stably expressing the NPS receptor (CHO-NPSR) was obtained from Dr. Heilig lab at NIAAA and maintained in F-12 Kaighn's media (Invitrogen, Carlsbad, CA, 21127) supplemented with 10 % FBS, 100 units/ml penicillin, 100 ug/ml streptomycin and 250 ug/ml geneticin at 37C, 5% CO2 in a humidified atmosphere. Before the assay, aliquots of cells were frozen and stored at -135C. The assay was performed in 1536-well format. Data are reported for both the ratio of the two emission wavelengths, and also for the component 'donor' channel, Em2=620. […] IC50 values were determined from concentration-response data modeled with the standard Hill equation. NPS 1536-well assay protocol: (1) Fresh or frozen CHO-NPSR cells were suspended in F-12 Kaighn's media supplemented with 10 % FBS, 100 units/ml penicillin and 100 ug/ml streptomycin. Cells were plated at 4 ul/well (1200 cells) to white, tissue culture treated 1536-well plates, and then cultured at 37C, 5 % CO2 for 16 to 30 hours. (2) Add 23 nl/well of compound in DMSO solution. The final titration for each compound was between 0.6 nM and 46 uM. (3) Add 1 ul of stimulation reagent (1X HBSS buffer, 5 mM HEPES, 0.1% BSA, 500 uM RO-201724 (Sigma-Aldrich, B8279), 1.5% Alexa 647-labeled anti-cAMP antibody (from Perkin Elmer), 100 nM NPS) (4) Incubation at 37C, 5 % CO2 for 60 min. (5) Add 1 ul/well detection reagent. […]
On the technique in general: Time-resolved FRET reads energy transfer from a long-lived donor to a nearby acceptor.
Regarding `COc1cccc(C2c3c(ncn(-c4cccc(Br)c4)c3=N)Oc3ccc4ccccc4c32)c1` (centres undefined), the Potency is 19.4 µM (active).
Regarding `c1ccc(P(c2ccccc2)c2cnc3ccccn23)cc1`, the “activity change, negative = inhibition” value is -26.4% (inactive).
Regarding `COc1cccc(C2c3c(ncn(-c4ccc(Br)cc4)c3=N)Oc3ccc4ccccc4c32)c1` (centres undefined), the Potency is 15.4 µM (active).
For the molecule `C[n+]1cc(C(O)(c2ccccc2)c2ccccc2)n2ccccc21`, the “activity change, negative = inhibition” value is -11.9% (inactive).
In the case of `CCC(C)(CCN1CCOCC1)N(Cc1cc2ccccc2n(C)c1=O)C(=O)C1CCCCC1` (centres undefined), the Potency was 0.308 µM (active).
On to `COc1cccc(C2c3c(ncn(-c4ccc(-c5ccccc5)cc4)c3=N)Oc3ccc4ccccc4c32)c1` (centres undefined), for which the “activity change, negative = inhibition” value was -18.1% (inactive).
`Cc1c(P(=S)(c2ccccc2)c2ccccc2)[n+]2ccccc2n1CC(=O)c1ccccc1`: the Potency was 4.45 µM (active).
On the same count and under the same terms, as for `COc1cccc(C2c3c(ncn(-c4ccc(C(C)(C)C)cc4)c3=N)Oc3ccc4ccccc4c32)c1` (centres undefined), the figure is 15.4 µM (active); as for `COc1cccc(C2c3c(ncn(-c4cccc(C)c4)c3=N)Oc3ccc4ccccc4c32)c1` (centres undefined), 12.2 µM (active).
Consider `Cc1c(P(=S)(c2ccccc2)c2ccccc2)c2ccccc2n1CCc1ccccc1`, for which the “activity change, negative = inhibition” value is -9.1% (inactive).
As for `COc1ccc(C2c3c(n(CCCc4ccccc4)cnc3=N)Oc3ccc4ccccc4c32)cc1OC` (centres undefined), the Potency is 24.4 µM (active).
Consider `COc1ccc(C2C3=C(N=CN(CCN4CCOCC4)C3N)Oc3ccccc32)cc1OC` (centres undefined), for which the “activity change, negative = inhibition” value is -10.3% (inactive).
In the case of `COc1cccc(C2c3c(ncn(Cc4cccs4)c3=N)Oc3ccc4ccccc4c32)c1` (centres undefined), the Potency was 19.4 µM (active).
On to `COc1ccc(C2c3c(nc(CCc4ccccc4)[nH]c3=O)Oc3ccc4ccccc4c32)cc1OC` (centres undefined), for which the “activity change, negative = inhibition” value is -11.2% (inactive).
On the same count and under the same terms, as for `Cc1c(P(=S)(c2ccccc2)c2ccccc2)c2ccccc2n1C(=O)Cc1ccccc1`, the figure is -16.5% (inactive).
In the case of `COc1cccc(C2c3c(ncn(-c4cccnc4)c3=N)Oc3ccc4ccccc4c32)c1` (centres undefined), the Potency was 12.2 µM (active).
The same measure, in the same setting: the figure for `COc1ccc(C2c3c(ncn(CCCc4ccccc4)c3=N)Oc3ccc4ccccc4c32)cc1OC` (centres undefined) is 24.4 µM (active); for `COc1ccc(C2c3ccccc3Oc3ncn(CCN4CCOCC4)c(=N)c32)cc1OC` (centres undefined) it is 6.14 µM (active).
Same read-out and setting: the figure for `COc1cccc(C2c3c(ncn(-c4cccc(Cl)c4)c3=N)Oc3ccc4ccccc4c32)c1` (centres undefined) is 15.4 µM (active).
